Experimental findings from PubChem BioAssay are described below.

Several values for one entry are separate records, joined by “and”; a condition that tells them apart may be missing. Equal values may be shown once. Results filed as inconclusive are left out. Activity calls are given as the source filed them.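 Rule for the calls, unless noted: active = normalized viability below 100% at a tested concentration; inactive = the rest.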

Test [1] in a line: growth inhibition of DIPG glioma cells, dose response, cell-based, SU-DIPG-XVII, MIPE5.0, CellTiter-Glo, qHTS (AID 1347060; cut-off not given, nearly all actives have AC50 up to about 26 µM;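 for AC50: cells exposed to compound for 48 hours before viability readout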). The note with it: SU-DIPG-XVII viability, CellTiter-Glo ATP luminescence. In general terms: ATP-based viability assays read luminescence as a measure of living cells.
Test [2] can be described thus: growth inhibition of DIPG glioma cells, dose response, cell-based, SU-DIPG-IV, MIPE4.0, CellTiter-Glo, qHTS (AID 1347063; cut-off not given, nearly all actives have AC50 up to about 30 µM;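 note: compound exposure lasted 48 hours before the viability readout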). The settings on record: SU-DIPG-IV viability, CellTiter-Glo ATP luminescence.
Test [3] is described as follows: growth inhibition of DIPG glioma cells, dose response, cell-based, SU-DIPG-XIII, MIPE5.0, CellTiter-Glo, qHTS (AID 1347064; cut-off not given, nearly all actives have AC50 up to about 23 µM;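 for AC50: cells exposed to compound for 48 hours before the viability read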). The note with it: SU-DIPG-XIII viability, CellTiter-Glo ATP luminescence.
Test [4] is described as follows: viability loss in pontine glioma line – cell-based, SU-DIPG-XXV, MIPE5.0, CellTiter-Glo, qHTS, dose response (AID 1347065; cut-off not given, nearly all actives have AC50 up to about 26 µM;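 note: cells exposed to compound for 48 hours before ATP readout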). The note with it: CellTiter-Glo ATP luminescence.
Test [5] in a line: SU-DIPG-VI glioma cell viability, MIPE4.0 library, CellTiter-Glo luminescence, qHTS (AID 1347066; cut-off not given, nearly all actives have AC50 up to about 30 µM;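 note: cells exposed to compound for 48 hours before readout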). The note with it: CellTiter-Glo ATP luminescence.
The nature of test [6]: JHH-DIPG-1 glioma cell viability, MIPE5.0 library, CellTiter-Glo luminescence, qHTS (AID 1347067; cut-off not given, nearly all actives have AC50 up to about 26 µM;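 note: cells exposed to compound for 48 hours before readout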). The note with it: JHH-DIPG-1 glioma viability, CellTiter-Glo ATP luminescence.
Test [7] is described as follows: SU-DIPG-XXV glioma cell viability, MIPE5.0 library, qHTS (AID 1347068; cut-off not given, nearly all actives have IC50 up to about 30 µM;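 for IC50: cells exposed to compound for 48 hours before viability readout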).
A short description of test [8]: sensitizers of A549 cells to miR-34 induction, primary screen, imaging, A549 dox-inducible miR-34, nuclei and caspase counts (AID 1347080;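 active = compounds whose cell count with miR-34 switched on is under 0.7 times the count with it off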). The note with it: A549 miR-34 inducible, Hoechst nuclei count, 48 h.
The nature of test [9]: modifiers of HSF1 nuclear foci, imaging, Selleck Cancer Library (AID 1347162; in the data active = plate-normalised HSF1 focus index below about 0.46). The note with it: human cells, at 10 µM; SSMD: measured here: HSF1 foci SSMD mean; cell count: measured here: cell number; plate-normalised HSF1 focus index: stronger effect = lower value.
The nature of test [10]: survival rescue of mitochondrial mutant cells in low glucose, primary screen, MELAS cybrids, Rieske KO mouse fibroblasts, CellTiter-Glo (AID 1508586;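 active = mean z-score across replicates of 1.96 or higher in either the MELAS or the Rieske mutant cell line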;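 note: z relative to plate mean and SD of compound and empty wells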).
A short description of test [11]: ovarian cancer cell viability with rucaparib, profiling panel, oncology-focused library, rucaparib conditional (AID 1508598). The note with it: patient-derived ovarian cancer cells, CellTiter-Glo viability, 144 h, stronger effect = lower value.
Setting [12] is: stronger effect = lower value, cell number ratio, induced over uninduced.
Setting [13] is: measured here: relative caspase fold change +Dox/-Dox.
Setting [14] is: measured here: total cells with miR-34 induction, stronger effect = lower value.
Where [15] appears, read: measured here: total cells without miR-34 induction.

A word on the AC50: it is the concentration at which the activity in the assay is half-maximal. By IC50 is commonly meant the concentration that inhibits the measured activity by half. A word on the viability: it is a read-out of living cells in per cent, often relative to untreated cells. For `COC(=O)c1ccc2c(C(=Nc3ccc(N(C)C(=O)CN4CCN(C)CC4)cc3)c3ccccc3)c(O)[nH]c2c1`, the AC50 was 1.48 µM (active) in test [1]; 9.35 µM (active) in test [2]; 2.09 µM (active) in test [3]; 1.66 µM (active) in test [4]; 5.9 µM (active) in test [6]. For the same compound, the outcome in test [5] was inactive. The IC50 in [7] was 3.32 µM (active). Besides, the fold change in test [8] (setting [12]) was 0.909 (inactive); in test [8] (setting [13]), 1.19. Moreover, the cell count is 5790 in test [8] (setting [14]), 6370 in [8] (setting [15]) and 7520 in test [9]. This compound also gave an SSMD in test [9] of 2.23. In addition, the plate-normalised HSF1 focus index in test [9] is 1.08 (inactive). The z-score in [10] (MELAS cybrid survival, CellTiter-Glo 48 h, stronger effect = higher value) is -0.457 (inactive); in test [10] (Rieske KO mouse fibroblast survival, CellTiter-Glo 72 h), -1.1. Further, the viability is 119% (inactive) in test [11] (at 0.000305 µM, OCI-C5x cells, with rucaparib 10 µM, 100% = cells with rucaparib alone); 127% (inactive) in test [11] (at 0.000305 µM, OCI-C5x cells, without rucaparib); 103% (inactive) in test [11] (at 0.000305 µM, OCI-P5x cells, with rucaparib 20 µM, 100% = cells with rucaparib alone); 111% (inactive) in [11] (at 0.000305 µM, OCI-P5x cells, without rucaparib); 107% (inactive) in [11] (at 0.00122 µM, OCI-C5x cells, with rucaparib 10 µM, 100% = cells with rucaparib alone); 128% (inactive) in test [11] (at 0.00122 µM, OCI-C5x cells, without rucaparib). Also, the viability was 95.9% (active) in [11] (at 0.00122 µM, OCI-P5x cells, with rucaparib 20 µM, 100% = cells with rucaparib alone); 102% (inactive) in test [11] (at 0.00122 µM, OCI-P5x cells, without rucaparib); 114% (inactive) in test [11] (at 0.00488 µM, OCI-C5x cells, with rucaparib 10 µM, 100% = cells with rucaparib alone); 118% (inactive) in [11] (at 0.00488 µM, OCI-C5x cells, without rucaparib); 95.7% (active) in [11] (at 0.00488 µM, OCI-P5x cells, with rucaparib 20 µM, 100% = cells with rucaparib alone); 104% (inactive) in test [11] (at 0.00488 µM, OCI-P5x cells, without rucaparib). Moreover, the viability was 120% (inactive) in test [11] (at 0.0195 µM, OCI-C5x cells, with rucaparib 10 µM, 100% = cells with rucaparib alone); 115% (inactive) in [11] (at 0.0195 µM, OCI-C5x cells, without rucaparib); 94.4% (active) in [11] (at 0.0195 µM, OCI-P5x cells, with rucaparib 20 µM, 100% = cells with rucaparib alone); 97.5% (active) in test [11] (at 0.0195 µM, OCI-P5x cells, without rucaparib); 116% (inactive) in [11] (at 0.0781 µM, OCI-C5x cells, with rucaparib 10 µM, 100% = cells with rucaparib alone); 116% (inactive) in test [11] (at 0.0781 µM, OCI-C5x cells, without rucaparib). The viability was 93% (active) in test [11] (at 0.0781 µM, OCI-P5x cells, with rucaparib 20 µM, 100% = cells with rucaparib alone); 96.8% (active) in test [11] (at 0.0781 µM, OCI-P5x cells, without rucaparib); 128% (inactive) in test [11] (at 0.313 µM, OCI-C5x cells, with rucaparib 10 µM, 100% = cells with rucaparib alone); 118% (inactive) in test [11] (at 0.313 µM, OCI-C5x cells, without rucaparib); 87% (active) in test [11] (at 0.313 µM, OCI-P5x cells, with rucaparib 20 µM, 100% = cells with rucaparib alone); 97.6% (active) in test [11] (at 0.313 µM, OCI-P5x cells, without rucaparib). For the same compound, the viability in test [11] (at 1.25 µM, OCI-C5x cells, with rucaparib 10 µM, 100% = cells with rucaparib alone) was 124% (inactive); in test [11] (at 1.25 µM, OCI-C5x cells, without rucaparib) it was 116% (inactive); in test [11] (at 1.25 µM, OCI-P5x cells, with rucaparib 20 µM, 100% = cells with rucaparib alone), 66.6% (active); in [11] (at 1.25 µM, OCI-P5x cells, without rucaparib) it was 73.9% (active); in test [11] (at 5 µM, OCI-C5x cells, with rucaparib 10 µM, 100% = cells with rucaparib alone), 124% (inactive); in test [11] (at 5 µM, OCI-C5x cells, without rucaparib), 118% (inactive). Moreover, the viability in test [11] (at 5 µM, OCI-P5x cells, with rucaparib 20 µM, 100% = cells with rucaparib alone) is 51.6% (active); in test [11] (at 5 µM, OCI-P5x cells, without rucaparib) it was 59.1% (active).

Consider `COc1ccc2c(c1)CC[C@@H]1[C@@H]2CC[C@]2(C)[C@@H](NCCCCCCN3C(=O)C=CC3=O)CC[C@@H]12`, for which the compound was called inactive in test [1], in test [2], in [3], in test [4], in test [5] and in [6]. Besides, in [7], the compound was classed as inactive. Also, the fold change in test [8] (setting [12]) was 0.933 (inactive) and 0.926 (inactive); in test [8] (setting [13]) it was 1.05 and 1.65. Also, the cell count is 5880 and 5430 in [8] (setting [14]); 6300 and 5860 in test [8] (setting [15]).

As for `CC(N[C@H]1CCCC[C@@H]1NC(=O)c1ccc(Cl)cc1)c1cccc2ccccc12` (stereo partly specified), the AC50 in test [1] was 8.33 µM (active); in test [2], 0.148 µM (active); in [3] it was 7.42 µM (active); in test [4] it was 8.33 µM (active); in test [6] it was 9.34 µM (active). Also, in test [7], the IC50 is 16.6 µM (active).

Regarding `COc1cc(C)c(Sc2cnc(NC(=O)c3ccc(CNC(C)C(C)C)cc3)s2)cc1C(=O)N1CCN(C(C)=O)CC1` (stereo unspecified), the AC50 in [1] is 14.8 µM (active); in [2], 18.7 µM (active); in test [3], 8.33 µM (active); in test [4] it was 10.5 µM (active); in [5] it was 14.8 µM (active); in test [6], 16.6 µM (active). Moreover, in test [7], the IC50 is 14.8 µM (active).

Consider `CCOc1cc2ncc(C#N)c(Nc3ccc(OCc4ccccn4)c(Cl)c3)c2cc1NC(=O)/C=C/CN(C)C`, for which the AC50 in [1] was 14.8 µM (active); in [2], 0.148 µM (active); in test [3], 5.9 µM (active); in [4], 0.934 µM (active); in [6], 5.25 µM (active). Also, the result in [5] was inactive. Further, the SSMD in test [9] is -1.15. Further, the cell count in [9] turned out to be 7340. For the same compound, the plate-normalised HSF1 focus index in test [9] was 0.928 (inactive).

In the case of `CCN(CC)CCCCNc1ncc2c(n1)N(C)C(=O)N(c1c(Cl)c(OC)cc(OC)c1Cl)C2`, the AC50 in [1] was 0.59 µM (active); in test [2], 18.7 µM (active); in [3], 0.263 µM (active); in test [4], 0.372 µM (active). For the same compound, the IC50 in test [7] was 7.42 µM (active).
